Results taken from PubChem BioAssay (Tox21).
Inconclusive results are not listed. Active and inactive are the calls of the source. Unless noted, calls follow the shape of the dose curve; as a rule, active = well fitted curve in the direction sought with a large enough effect in the repeat runs; inconclusive = weak or mixed curves; inactive = no such curve, though single readings can be large; an effect the other way counts as inactive or inconclusive.

Columns and labels:
[1] = qHTS assay to identify small molecule agonists of the peroxisome proliferator-activated receptor delta (PPARd) signaling pathway - cell viability counter screen (AID 743211); also: nearly all actives have a fitted effect of over 55% in size; also: potency is read from the fitted curve at half-maximal effect
Outline: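 Read-out: CellTiter-Glo luminescence, 30 min RT, measured in the same wells as the beta-lactamase reporter. Cells: GeneBLAzer PPAR delta UAS-bla HEK293H, 3000 cells/well, compound exposure 17 h at 37C.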

[2] = qHTS assay to identify small molecule antagonists of the peroxisome proliferator-activated receptor delta (PPARd) signaling pathway - cell viability counter screen (AID 743213); also: nearly all actives have a fitted effect of over 50% in size; also: potency is read from the fitted curve at half-maximal effect
Outline: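 Luminescence from CellTiter-Glo, added after the bla read and incubated 30 min at room temperature, gives viability of HEK293H PPARd-bla cells exposed to compounds for 17 h at 37 C with 300 nM L165041.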

[3] = qHTS assay to identify small molecule agonists of the farnesoid-X-receptor (FXR) signaling pathway - cell viability counter screen (AID 743218); also: nearly all actives have a fitted effect of over 45% in size; also: potency is read from the fitted curve at half-maximal effect
Outline: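 FXR-UAS-bla HEK 293T cells, plated 5 h at 37 C, were exposed to compounds for 16 h at 37 C. CellTiter-Glo was then added to the same wells as the bla readout; luminescence read after 30 min at room temperature.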

[4] = qHTS assay to identify small molecule antagonists of the farnesoid-X-receptor (FXR) signaling pathway - cell viability counter screen (AID 743221; active = well fitted cell-killing curve with a large enough effect in the repeat runs, not every such curve was filed as active; also: nearly all actives have a fitted effect of over 50% in size; also: potency is read from the fitted curve at half-maximal effect)
Outline: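 HEK 293T FXR-bla cells, 5 h pre-incubation; compound + CDCA 50 uM final, 16 h, 37 C; beta-lactamase FRET read first, then CellTiter-Glo luminescence, 30 min RT.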

[5] = biological target: Vitamin D3 receptor (Homo sapiens) (UniProt P11473); experiment: qHTS assay to identify small molecule agonists of the vitamin D receptor (VDR) signaling pathway (AID 743222; calls by dose curve; also: % is scaled to controls: 0 for no effect and ±100 for the full control effect)
Vitamin D3 receptor (Homo sapiens), sequence (P11473 whole entry, looked up): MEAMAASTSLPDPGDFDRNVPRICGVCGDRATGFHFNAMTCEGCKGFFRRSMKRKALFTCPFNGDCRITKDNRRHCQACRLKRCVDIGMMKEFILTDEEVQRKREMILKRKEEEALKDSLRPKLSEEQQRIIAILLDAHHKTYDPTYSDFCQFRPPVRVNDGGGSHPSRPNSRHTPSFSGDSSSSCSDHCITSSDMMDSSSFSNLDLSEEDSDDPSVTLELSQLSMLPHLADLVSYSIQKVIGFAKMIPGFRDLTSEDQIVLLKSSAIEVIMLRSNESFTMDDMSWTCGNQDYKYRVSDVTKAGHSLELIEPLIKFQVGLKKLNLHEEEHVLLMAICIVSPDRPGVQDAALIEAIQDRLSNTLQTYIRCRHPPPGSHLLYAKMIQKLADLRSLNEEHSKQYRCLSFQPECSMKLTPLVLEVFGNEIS
Outline: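 VDR-bla cells were plated 4 h at 37C/5% CO2, then exposed to compounds in DMSO for 16 h. After LiveBLAzer B/G FRET substrate addition and 2 h at room temperature, beta-lactamase reporter fluorescence was read.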

[6] = biological target: Vitamin D3 receptor (Homo sapiens) (UniProt P11473); experiment: qHTS assay to identify small molecule antagonists of the vitamin D receptor (VDR) signaling pathway (AID 743223; active = well fitted inhibition curve with a large enough effect in the signal ratio in the repeat runs, not every such curve was filed as active; the % refers to the signal ratio; also: % is scaled to controls: 0 for no effect and ±100 for the full control effect)
Outline: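 Beta-lactamase reporter read-out: FRET substrate fluorescence after 2 h at room temperature, following 16 h exposure of VDR-bla cells to test compound plus 3 nM (final) 1alpha,25-dihydroxyvitamin D3 agonist at 37C.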

[7] = qHTS assay to identify small molecule agonists of the vitamin D receptor (VDR) signaling pathway - cell viability counter screen (AID 743224); also: nearly all actives have a fitted effect of over 50% in size; also: potency is read from the fitted curve at half-maximal effect
Outline: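 VDR-bla cells were preincubated 4 h at 37C/5% CO2, then exposed to compounds for 16 h. After the 2 h room-temperature bla FRET read, CellTiter-Glo was added to the same wells and luminescence read after 30 min.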

[8] = qHTS assay to identify small molecule antagonists of the vitamin D receptor (VDR) signaling pathway - cell viability counter screen (AID 743225); also: nearly all actives have a fitted effect of over 50% in size; also: potency is read from the fitted curve at half-maximal effect
Outline: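 Viability counter screen run in the same wells as the beta-lactamase reporter assay: HEK 293T VDR-UAS-bla cells, 16 h compound exposure at 37C with 3 nM (final) 1-alpha,25-dihydroxyvitamin D3. CellTiter-Glo luminescence, 30 min, room temperature.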

[9] = qHTS assay to identify small molecule agonists of the NFkB signaling pathway (AID 1159509; active = well fitted curve in the direction sought with a large enough effect in the signal ratio in the repeat runs, not every such curve was filed as active; the % refers to the signal ratio; also: series mostly up to about 61 µM; % is scaled to controls: 0 for no effect and ±100 for the full control effect)
Outline: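 NFkB-bla ME-180 cells carry a beta-lactamase reporter under an NF-kB response element. They were plated overnight, then exposed to compounds for 5 h at 37 C. Read-out is LiveBLAzer FRET after 1.5 hr at room temperature (405 nm excitation; 460/530 nm emission).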

[10] = qHTS assay to identify small molecule agonists of the NFkB signaling pathway - cell viability counter screen (AID 1159515; calls by dose curve; also: series mostly up to about 61 µM; % is scaled to controls: 0 for no effect and ±100 for the full control effect; nearly all actives have a fitted effect of over 55% in size)
Outline: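 NFkB-bla ME-180 cells, 2,000/well, were plated overnight at 37 C, 5% CO2, then exposed to compounds in DMSO for 5 hr. After the bla FRET read, CellTiter-Glo was added to the same wells; luminescence was read after 30 min at room temperature.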

[11] = qHTS assay to identify small molecule agonists of the endoplasmic reticulum stress response signaling pathway (AID 1159516; active = well fitted activation curve with a large enough effect in the signal ratio in the repeat runs, not every such curve was filed as active; the % refers to the signal ratio; also: % is scaled to controls: 0 for no effect and ±100 for the full control effect)
Outline: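 CellSensor ESRE-bla HeLa cells, carrying a beta-lactamase reporter driven by the ER stress response element, were plated overnight and exposed to compounds for 5 hr at 37 C. Reporter activity was read as FRET substrate fluorescence after 2 hr at room temperature.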

[12] = qHTS assay to identify small molecule agonists of the endoplasmic reticulum stress response signaling pathway - cell viability counter screen (AID 1159517; calls by dose curve)
Outline: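 CellTiter-Glo was added to wells already read for beta-lactamase FRET, and luminescence was recorded 30 min later. Cells: ESRE-bla HeLa, 1,500 per well, compound exposure 5 hr at 37 C.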

[13] = biological target: Nuclear receptor ROR-gamma (Homo sapiens) (UniProt P51449); experiment: qHTS assay to identify small molecule antagonists of the retinoid-related orphan receptor gamma (ROR-gamma) signaling pathway (AID 1159521; also: nearly all actives have a fitted effect of over 50% in size; also: potency is read from the fitted curve at half-maximal effect)
Outline: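 Luminescence readout (ONE-Glo, 30 min RT) after 16 h doxycycline induction; loss of signal scored as antagonism. CHO cells with TET-inducible RORγ and RORE-LUC reporter; compounds added 2 h before 1 uM final doxycycline.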

[14] = qHTS assay to identify small molecule agonists of the AP-1 signaling pathway (AID 1159526; calls by dose curve; also: % is scaled to controls: 0 for no effect and ±100 for the full control effect)
[15] = biological target: Peroxisome proliferator-activated receptor delta (Homo sapiens) (UniProt Q03181); experiment: qHTS assay to identify small molecule agonists of the peroxisome proliferator-activated receptor delta (PPARd) signaling pathway (AID 743212; calls by dose curve; also: % is scaled to controls: 0 for no effect and ±100 for the full control effect)
Peroxisome proliferator-activated receptor delta (Homo sapiens), sequence (Q03181 whole entry, looked up): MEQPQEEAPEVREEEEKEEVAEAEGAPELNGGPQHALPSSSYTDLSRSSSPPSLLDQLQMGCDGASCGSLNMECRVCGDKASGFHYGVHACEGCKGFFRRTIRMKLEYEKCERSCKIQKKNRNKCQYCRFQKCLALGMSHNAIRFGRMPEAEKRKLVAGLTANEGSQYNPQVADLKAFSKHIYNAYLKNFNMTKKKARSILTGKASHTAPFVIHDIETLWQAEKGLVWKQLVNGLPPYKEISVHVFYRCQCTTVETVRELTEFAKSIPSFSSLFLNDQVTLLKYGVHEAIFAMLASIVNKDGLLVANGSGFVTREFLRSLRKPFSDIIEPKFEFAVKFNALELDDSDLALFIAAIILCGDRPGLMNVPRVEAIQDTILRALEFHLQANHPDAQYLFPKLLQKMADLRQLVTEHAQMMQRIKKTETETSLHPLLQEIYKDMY
Outline: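 A PPARd-bla HEK293H line with beta-lactamase under an Upstream Activator Sequence is treated with compounds at 37 C. Substrate loading for 2 h at room temperature precedes the fluorescence measurement.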

[16] = biological target: Peroxisome proliferator-activated receptor delta (Homo sapiens) (UniProt Q03181); experiment: qHTS assay to identify small molecule antagonists of the peroxisome proliferator-activated receptor delta (PPARd) signaling pathway (AID 743215; active = well fitted inhibition curve with a large enough effect in the signal ratio in the repeat runs, not every such curve was filed as active; the % refers to the signal ratio)
Outline: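 PPARd UAS-bla HEK293H cells were pre-incubated 5 h at 37 C, then given test compounds in DMSO plus agonist L165041 (300 nM final). After 17 h at 37 C, beta-lactamase FRET substrate was added; fluorescence read after 2 h at room temperature.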

[17] = biological target: Bile acid receptor (Homo sapiens) (UniProt Q96RI1); experiment: qHTS assay to identify small molecule antagonists of the farnesoid-X-receptor (FXR) signaling pathway (AID 743217; active = well fitted inhibition curve with a large enough effect in the signal ratio in the repeat runs, not every such curve was filed as active; the % refers to the signal ratio; also: % is scaled to controls: 0 for no effect and ±100 for the full control effect)
Bile acid receptor (Homo sapiens), sequence (Q96RI1 whole entry, looked up): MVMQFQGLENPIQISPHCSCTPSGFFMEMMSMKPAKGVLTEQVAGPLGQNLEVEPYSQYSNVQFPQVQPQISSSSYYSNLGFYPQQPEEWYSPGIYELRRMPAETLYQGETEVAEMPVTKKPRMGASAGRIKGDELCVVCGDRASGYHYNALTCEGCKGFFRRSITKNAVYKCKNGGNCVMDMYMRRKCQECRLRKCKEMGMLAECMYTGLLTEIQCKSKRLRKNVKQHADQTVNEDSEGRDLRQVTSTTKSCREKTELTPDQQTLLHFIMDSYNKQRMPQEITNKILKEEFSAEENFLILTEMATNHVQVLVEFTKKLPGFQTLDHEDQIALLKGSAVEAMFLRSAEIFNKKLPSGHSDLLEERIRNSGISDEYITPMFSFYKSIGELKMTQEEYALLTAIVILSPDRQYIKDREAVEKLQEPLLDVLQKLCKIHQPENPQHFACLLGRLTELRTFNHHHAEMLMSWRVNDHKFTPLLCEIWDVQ
Outline: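 FXR-UAS-bla HEK 293T cells pre-incubated 5 h at 37 °C, then exposed to compounds with chenodeoxycholic acid (50 uM final) for 16 h at 37 °C. Beta-lactamase reporter read by LiveBLAzer B/G FRET substrate fluorescence after 2 h at room temperature.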

[18] = biological target: Bile acid receptor (Homo sapiens) (UniProt Q96RI1); experiment: qHTS assay to identify small molecule agonists of the farnesoid-X-receptor (FXR) signaling pathway (AID 743220; active = well fitted activation curve with a large enough effect in the signal ratio in the repeat runs, not every such curve was filed as active; the % refers to the signal ratio; also: % is scaled to controls: 0 for no effect and ±100 for the full control effect)
Outline: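 Beta-lactamase reporter under UAS control in GeneBLAzer FXR HEK 293T cells (5000/well) measured with LiveBLAzer FRET substrate after 2 h at room temperature. Compound exposure lasted 16 h at 37C.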

[19] = qHTS assay to identify small molecule antagonists of the retinoid-related orphan receptor gamma (ROR-gamma) signaling pathway - cell viability counter screen (AID 1159520)
Outline: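 Tet-on ROR gamma CHO cells (1,000/well) were plated 4 hr, given compounds in DMSO for 2 hr at 37 C, then induced with 1 uM final doxycycline for 16 hr. Viability was read as ATP by CellTiter-Glo luminescence after 30 min.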

[20] = qHTS assay to identify small molecule agonists of the AP-1 signaling pathway - cell viability counter screen (AID 1159525; calls by dose curve; also: nearly all actives have a fitted effect of over 55% in size)
Outline: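 ME-180 AP-1-bla, 2500 cells/well, Opti-MEM + 0.5% dialyzed FBS; overnight 37 °C; cpd 15-pt titration, 5 h 37 °C; CellTiter-Glo 30 min RT; luminescence read; normalised to TOAB and DMSO controls.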

CC[C@@H]([C@H](C)O)n1ncn(-c2ccc(N3CCN(c4ccc(OC[C@@H]5CO[C@@](Cn6cncn6)(c6ccc(F)cc6F)C5)cc4)CC3)cc2)c1=O
inactive: outcome [5] | outcome [6] | Potency [7] | outcome [9] | outcome [10] | outcome [11] | outcome [12] | outcome [14]
active: Potency [1] 29.8 µM | Potency [2] 23.7 µM | Potency [3] 29.8 µM | Potency [4] 29.8 µM | Potency [8] 23.9 µM | Potency [13] 0.944 µM

NC(=O)Nc1ccc(Cl)c(Cl)c1
inactive: Potency [1] | Potency [15] | Potency [2] | Potency [16] | Potency [17] | Potency [3] | Potency [18] | Potency [4] | outcome [5] | outcome [6] | Potency [7] | Potency [8] | outcome [9] | outcome [10] | outcome [11] | outcome [12] | outcome [14]

COc1cc2ncnc(Nc3ccc(F)c(Cl)c3)c2cc1OCCCN1CCOCC1
active: Potency [1] 29.8 µM | Potency [13] 11.9 µM
inactive: Potency [18] | outcome [5] | outcome [6] | Potency [7] | Potency [8] | outcome [9] | outcome [10] | outcome [11] | outcome [12] | outcome [14]

C[Si]1(C)O[Si](C)(C)O[Si](C)(C)O1
inactive: Potency [1] | Potency [15] | Potency [2] | Potency [3] | Potency [4] | outcome [5] | outcome [6] | Potency [7] | outcome [9] | outcome [10] | outcome [11] | Potency [19] | Potency [13] | outcome [20] | outcome [14]

C=CCCCCCCCCCCCCCCCC
inactive: activity change, negative = cytotoxicity [1] -1.2% [at 5.95 µM] | activation [15] -3.43% [at 5.95 µM] | viability change, negative = cytotoxic [2] 13.3% [at 6.26 µM] | ratio activity, negative = inhibition [16] -0.434% [at 6.26 µM] | activity change, negative = inhibition [17] -5.71% [at 5.95 µM] | viability change, negative = cytotoxic [3] 4.85% [at 5.95 µM] | activation [18] -1.74% [at 5.95 µM] | activity change, negative = cytotoxicity [4] -0.119% [at 5.95 µM] | activation [5] -0.178% [at 6.01 µM] | activity change, negative = inhibition [6] 7.35% [at 6.95 µM] | activity change, negative = cytotoxicity [7] 7.44% [at 5.95 µM] | viability change, negative = cytotoxic [8] 8.8% [at 6.95 µM] | activation [9] 0.162% [at 6.95 µM] | activity, negative = cytotoxic [10] -0.437% [at 6.95 µM] | activation [11] 3.12% [at 6.95 µM] | activity, negative = cytotoxicity [19] 6.9% [at 8.39 µM] | activity change, negative = inhibition [13] 11.3% [at 8.39 µM] | viability change, negative = cytotoxic [20] 4.34% [at 6.97 µM] | activation [14] -4.53% [at 6.97 µM]

CC(C)(C)C(=O)O
inactive: Potency [1] | Potency [15] | Potency [2] | Potency [16] | Potency [17] | Potency [3] | Potency [18] | Potency [4] | outcome [5] | outcome [6] | Potency [7] | Potency [8] | outcome [9] | outcome [10] | outcome [11] | Potency [19] | Potency [13] | outcome [14]

COc1cc2[nH]c(=O)[nH]c(=O)c2cc1OC
inactive: Potency [1] | Potency [15] | Potency [2] | Potency [16] | Potency [3] | Potency [4] | outcome [5] | outcome [6] | Potency [7] | Potency [8] | outcome [9] | outcome [10] | outcome [11] | Potency [19] | Potency [13] | outcome [20] | outcome [14]

CO[C@H]1C=CO[C@@]2(C)Oc3c(C)c(O)c4c(O)c(c5c(c4c3C2=O)=NC2(CCN(CC(C)C)CC2)N=5)NC(=O)/C(C)=C\C=C/[C@H](C)[C@H](O)[C@@H](C)[C@@H](O)[C@@H](C)[C@H](OC(C)=O)[C@@H]1C
active: Potency [1] 24 µM | Potency [13] 53.3 µM
inactive: Potency [18] | Potency [8] | outcome [9] | outcome [10] | outcome [11] | outcome [12] | outcome [14]

CC1C2CC(CC2C2CCCC(O)C2)C1(C)C (stereo unspecified)
active: Potency [7] 49 µM
inactive: Potency [15] | Potency [16] | Potency [18] | outcome [5] | outcome [9] | outcome [11] | outcome [12] | Potency [13]

Cc1ccccc1N1C(=O)c2cc(S(N)(=O)=O)c(Cl)cc2NC1C (stereo unspecified)
inactive: Potency [1] | Potency [15] | Potency [2] | Potency [16] | Potency [17] | Potency [3] | Potency [18] | Potency [4] | outcome [5] | Potency [7] | Potency [8] | outcome [9] | outcome [11] | outcome [12] | Potency [19] | outcome [20] | outcome [14]

OC(CCCN1CCCCC1)(c1ccccc1)c1ccccc1
inactive: Potency [1] | Potency [15] | Potency [2] | Potency [16] | Potency [4] | outcome [5] | outcome [6] | Potency [7] | Potency [8] | outcome [9] | outcome [11] | outcome [12] | Potency [19] | outcome [14]

CC(CCc1ccc2c(c1)OCO2)NN (stereo unspecified)
inactive: Potency [1] | Potency [15] | Potency [2] | Potency [16] | Potency [3] | Potency [4] | Potency [7] | Potency [8] | outcome [9] | outcome [11] | outcome [12] | Potency [19] | outcome [20] | outcome [14]

CC1=CC(O)CC(C)(C)C1 (stereo unspecified)
inactive: Potency [1] | Potency [2] | Potency [4] | outcome [5] | outcome [6] | Potency [7] | Potency [8] | outcome [9] | outcome [11] | outcome [12] | Potency [19] | outcome [20] | outcome [14]

CCC(Cc1ccccc1)(C(=O)c1ccc(N2CCOCC2)cc1)N(C)C (stereo unspecified)
inactive: Potency [1] | Potency [15] | Potency [2] | Potency [16] | Potency [18] | Potency [4] | outcome [5] | outcome [9] | outcome [11] | outcome [12] | Potency [19] | outcome [20] | outcome [14]
